Assay [1] addresses Agonist Androgen Response Element (ARE), AR (gene 367) (UniProt P10275). Description: OT_AR_ARELUC_AG_1440: Odyssey Thera (OT) 24-hour CHO-K1 Luciferase Assay for Agonist Androgen Response Element (ARE) (AID 2283379). An outline of the steps:
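Gain-of-signal reporter endpoint: cells (CHO-K1, hamster) are treated 24 h, luciferin/ATP reagent added, and luminescence compared with DMSO baseline.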

For assay [2], the target named is Estrogen receptor beta (Homo sapiens) (UniProt Q92731). Description: OT_ER_ERbERb_1440: Odyssey Thera (OT) 24-hour HEK293T Protein-Complementation Assay for Estrogen Receptor-beta/-beta Homodimer (AID 2283380).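 Further: scored as signal increase over DMSO baseline for both agonists and antagonists.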 An outline of the steps: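 HEK293T cells stably expressing ER beta LBD (aa 310-547) homodimer fragment-complementation reporter, dosed 24 h. Cells formaldehyde-fixed, Draq5-stained; gain in nuclear (agonist) or nuclear plus cytoplasmic (antagonist) fluorescence versus DMSO read by laser scanning cytometry.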
Chain of Estrogen receptor beta (Homo sapiens) (Q92731 whole entry, looked up, the tested form may be a part): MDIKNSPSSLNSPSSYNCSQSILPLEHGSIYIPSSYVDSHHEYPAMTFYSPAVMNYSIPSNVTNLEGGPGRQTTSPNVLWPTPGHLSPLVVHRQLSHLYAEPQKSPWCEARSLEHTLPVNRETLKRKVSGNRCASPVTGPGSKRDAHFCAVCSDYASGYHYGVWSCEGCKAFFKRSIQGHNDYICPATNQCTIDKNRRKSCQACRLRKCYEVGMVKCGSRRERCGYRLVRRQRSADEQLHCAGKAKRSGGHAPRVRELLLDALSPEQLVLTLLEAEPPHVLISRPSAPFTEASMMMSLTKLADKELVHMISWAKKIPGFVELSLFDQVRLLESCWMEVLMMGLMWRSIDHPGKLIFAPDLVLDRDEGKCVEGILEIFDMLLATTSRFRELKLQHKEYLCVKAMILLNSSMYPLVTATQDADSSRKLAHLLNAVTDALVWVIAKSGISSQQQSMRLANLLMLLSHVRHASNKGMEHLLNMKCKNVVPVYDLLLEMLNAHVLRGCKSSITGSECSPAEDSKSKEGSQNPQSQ

In assay [3] the target is Estrogen receptor (Homo sapiens) (UniProt P03372). Description: OT_ERa_GFPERaERE_0480: Odyssey Thera (OT) 8-hour HeLa Transcription Induction Assay for Estrogen Receptor (AID 2283381; active means hit-call score of the fitted dose curve at least 0.9, where 1 is the maximum; inactive means score below 0.9). An outline of the steps: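 An 8 h HeLa transcription-induction format with a GFP reporter under ERE control, read by fluorescence microscopy; single endpoint fitted positively with DMSO as baseline.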
Chain of Estrogen receptor (Homo sapiens) (P03372 whole entry, looked up): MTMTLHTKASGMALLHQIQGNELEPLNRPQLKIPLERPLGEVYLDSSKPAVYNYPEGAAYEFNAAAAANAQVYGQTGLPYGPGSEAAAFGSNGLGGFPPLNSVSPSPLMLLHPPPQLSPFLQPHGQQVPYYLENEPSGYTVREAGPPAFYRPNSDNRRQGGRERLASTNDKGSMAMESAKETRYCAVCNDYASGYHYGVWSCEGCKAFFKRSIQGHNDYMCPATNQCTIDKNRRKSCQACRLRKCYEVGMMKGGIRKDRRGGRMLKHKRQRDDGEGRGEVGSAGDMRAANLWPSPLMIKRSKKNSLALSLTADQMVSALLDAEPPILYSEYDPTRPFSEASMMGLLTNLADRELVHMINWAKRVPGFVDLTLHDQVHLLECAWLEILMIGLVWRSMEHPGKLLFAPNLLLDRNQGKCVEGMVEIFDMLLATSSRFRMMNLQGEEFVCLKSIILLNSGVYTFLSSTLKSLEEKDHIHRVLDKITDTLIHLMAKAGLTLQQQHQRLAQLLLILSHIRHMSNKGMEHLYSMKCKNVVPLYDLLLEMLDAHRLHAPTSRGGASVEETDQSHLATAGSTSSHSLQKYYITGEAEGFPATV

The target is the same in assay [4]. Description: OT_ERa_GFPERaERE_0120: Odyssey Thera (OT) 2-hour HeLa Transcription Induction Assay for Estrogen Receptor (AID 2283382). An outline of the steps: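 Two-hour compound treatment of HeLa cells preceded microscopy imaging of an inducible fluorescent reporter. Image-based quantification gave one endpoint, analysed for signal increase relative to DMSO controls.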

The target in assay [5] is Bile acid receptor (Homo sapiens) (UniProt Q96RI1). Description: OT_FXR_FXRSRC1_0480: Odyssey Thera (OT) 8-hour HEK293T Protein-Complementation Assay for Farnesoid X receptor/SRC-1 Co-activator (AID 2283383). An outline of the steps:
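Readings were taken 8 h after dosing HEK293T cells in a split-reporter complementation format pairing FXR with SRC-1. Increased fluorescence relative to DMSO-treated wells defined activity.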

The target of assay [6] is Retinoic acid receptor RXR-alpha (Homo sapiens) (UniProt P19793). Description: OT_NURR1_NURR1RXRa_0480: Odyssey Thera (OT) 8-hour HEK293T Protein Complementation Assay for Nurr1/retinoid X receptor (RXR) (AID 2283385). The method in brief: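 Gain in fluorescent complementation signal over DMSO, measured 8 hours after chemical dosing of human kidney HEK293T cells, indicated enhanced Nurr1–RXRα association.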
Chain of Retinoic acid receptor RXR-alpha (Homo sapiens) (P19793 whole entry, looked up): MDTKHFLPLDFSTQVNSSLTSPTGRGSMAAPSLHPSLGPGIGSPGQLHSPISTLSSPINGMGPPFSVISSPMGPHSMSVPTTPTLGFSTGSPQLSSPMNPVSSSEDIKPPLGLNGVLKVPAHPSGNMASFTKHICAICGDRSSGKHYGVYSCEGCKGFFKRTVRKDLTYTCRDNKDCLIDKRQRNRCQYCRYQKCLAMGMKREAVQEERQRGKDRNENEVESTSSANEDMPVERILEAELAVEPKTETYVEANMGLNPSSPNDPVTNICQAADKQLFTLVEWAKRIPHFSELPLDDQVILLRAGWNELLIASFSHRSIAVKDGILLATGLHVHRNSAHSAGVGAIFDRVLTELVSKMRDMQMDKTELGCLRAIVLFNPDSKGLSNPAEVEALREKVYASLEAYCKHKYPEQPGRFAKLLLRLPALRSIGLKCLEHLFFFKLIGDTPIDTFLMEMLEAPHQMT

Assay [7] has the same target. Description: OT_NURR1_NURR1RXRa_1440: Odyssey Thera (OT) 24-hour HEK293T Protein Complementation Assay for Nurr1/retinoid X receptor (RXR) (AID 2283386). The method in brief: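 Cell-based binding reporter: HEK293T cells, 24 h exposure, fluorescence-detected fragment complementation, DMSO as baseline.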
In assay [8] the target is human Norepinephrine Transporter (NET), SLC6A2 (gene 6530) (UniProt P23975). Description: NVS_TR_hNET: NovaScreen (NVS) Transporter Assay for human Norepinephrine Transporter (NET) (AID 2283377).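 Further: cell-free membrane protein extracted from CHO cells expressing human NET.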 An outline of the steps: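 CHO cell extracts expressing the transporter; tritiated or iodinated tracer displaced competitively; filtration plus scintillation readout at 1 h. Single-point duplicates at 25 uM, concentration series for follow-up; activity = signal drop relative to DMSO.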
Chain of human Norepinephrine Transporter (NET), SLC6A2 (gene 6530) (P23975 whole entry, looked up): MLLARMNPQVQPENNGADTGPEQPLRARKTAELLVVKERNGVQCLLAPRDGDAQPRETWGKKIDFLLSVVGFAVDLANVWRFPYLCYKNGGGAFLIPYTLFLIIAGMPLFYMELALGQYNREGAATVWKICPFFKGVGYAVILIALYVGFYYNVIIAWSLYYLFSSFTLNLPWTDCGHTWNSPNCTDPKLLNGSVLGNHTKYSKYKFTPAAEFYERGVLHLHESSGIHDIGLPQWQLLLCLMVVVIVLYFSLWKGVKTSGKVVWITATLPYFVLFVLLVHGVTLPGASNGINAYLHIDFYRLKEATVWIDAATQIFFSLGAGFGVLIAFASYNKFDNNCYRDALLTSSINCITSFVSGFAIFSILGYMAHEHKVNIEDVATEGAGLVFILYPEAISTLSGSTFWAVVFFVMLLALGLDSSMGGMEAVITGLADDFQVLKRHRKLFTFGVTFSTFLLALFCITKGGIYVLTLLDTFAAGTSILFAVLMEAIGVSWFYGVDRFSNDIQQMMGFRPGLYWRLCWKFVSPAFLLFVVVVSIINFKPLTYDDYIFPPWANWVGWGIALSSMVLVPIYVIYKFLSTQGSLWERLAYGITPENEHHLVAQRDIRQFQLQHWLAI

The target of assay [9] is Peroxisome proliferator-activated receptor gamma (Homo sapiens) (UniProt P37231). Description: OT_PPARg_PPARgSRC1_0480: Odyssey Thera (OT) 8-hour Protein-Complementation Assay for Peroxisome Proliferator-activated Receptor Gamma / SRC-1 Co-activator (AID 2283387).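 Further: nuclear to cytoplasmic split Venus YFP fluorescence ratio reporting PPARg SRC-1 interaction.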 The method in brief:
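Protein-fragment complementation of split Venus YFP reports PPARg/SRC-1 interaction in HEK293T (transfected 48 h before treatment), exposed 8 h. Readout: N/C fluorescence ratio at 488 nm from imaging, Draq5 for segmentation, positive fit relative to DMSO.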

Molecules are shown by their SMILES. Values joined by “and” are separate entries in the source; they are usually repeats but may differ in a detail not shown here. Equal values may be shown once. Inconclusive results are not listed. More than one record can exist for a structure, and the calls need not agree. Active and inactive are the calls of the source. How the source made its calls, unless noted: active means hit-call score of the fitted dose curve at least 0.9, where 1 is the maximum; inconclusive means response in the unintended direction; inactive means score below 0.9.

Chain of Bile acid receptor (Homo sapiens) (Q96RI1 whole entry, looked up): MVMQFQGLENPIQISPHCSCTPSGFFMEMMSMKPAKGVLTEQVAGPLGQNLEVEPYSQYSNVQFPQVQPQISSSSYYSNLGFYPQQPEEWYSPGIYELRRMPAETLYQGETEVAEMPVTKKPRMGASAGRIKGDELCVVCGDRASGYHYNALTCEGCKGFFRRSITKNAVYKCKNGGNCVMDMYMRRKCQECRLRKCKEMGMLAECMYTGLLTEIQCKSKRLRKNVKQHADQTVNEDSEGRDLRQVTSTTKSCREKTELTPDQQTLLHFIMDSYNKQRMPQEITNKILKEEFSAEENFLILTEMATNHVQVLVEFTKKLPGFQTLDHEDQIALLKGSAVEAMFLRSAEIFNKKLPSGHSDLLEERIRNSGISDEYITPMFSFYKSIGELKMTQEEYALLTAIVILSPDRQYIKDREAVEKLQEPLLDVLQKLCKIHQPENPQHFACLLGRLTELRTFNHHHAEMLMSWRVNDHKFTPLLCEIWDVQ
Chain of Peroxisome proliferator-activated receptor gamma (Homo sapiens) (P37231 whole entry, looked up, the tested form may be a part): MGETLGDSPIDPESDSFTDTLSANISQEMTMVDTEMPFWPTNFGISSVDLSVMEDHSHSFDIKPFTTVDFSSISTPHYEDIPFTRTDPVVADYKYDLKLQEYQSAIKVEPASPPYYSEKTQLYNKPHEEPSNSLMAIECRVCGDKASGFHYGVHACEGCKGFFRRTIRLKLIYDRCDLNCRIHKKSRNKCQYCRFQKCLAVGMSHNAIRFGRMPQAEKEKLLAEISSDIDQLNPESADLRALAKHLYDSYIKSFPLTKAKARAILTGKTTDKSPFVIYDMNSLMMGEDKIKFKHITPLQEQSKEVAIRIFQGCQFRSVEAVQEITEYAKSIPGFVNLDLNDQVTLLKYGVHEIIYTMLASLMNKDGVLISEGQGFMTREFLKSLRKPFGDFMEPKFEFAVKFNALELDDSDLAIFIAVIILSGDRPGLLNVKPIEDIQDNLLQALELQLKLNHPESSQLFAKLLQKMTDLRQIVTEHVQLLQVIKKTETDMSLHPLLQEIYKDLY
Chain of Agonist Androgen Response Element (ARE), AR (gene 367) (P10275 whole entry, looked up): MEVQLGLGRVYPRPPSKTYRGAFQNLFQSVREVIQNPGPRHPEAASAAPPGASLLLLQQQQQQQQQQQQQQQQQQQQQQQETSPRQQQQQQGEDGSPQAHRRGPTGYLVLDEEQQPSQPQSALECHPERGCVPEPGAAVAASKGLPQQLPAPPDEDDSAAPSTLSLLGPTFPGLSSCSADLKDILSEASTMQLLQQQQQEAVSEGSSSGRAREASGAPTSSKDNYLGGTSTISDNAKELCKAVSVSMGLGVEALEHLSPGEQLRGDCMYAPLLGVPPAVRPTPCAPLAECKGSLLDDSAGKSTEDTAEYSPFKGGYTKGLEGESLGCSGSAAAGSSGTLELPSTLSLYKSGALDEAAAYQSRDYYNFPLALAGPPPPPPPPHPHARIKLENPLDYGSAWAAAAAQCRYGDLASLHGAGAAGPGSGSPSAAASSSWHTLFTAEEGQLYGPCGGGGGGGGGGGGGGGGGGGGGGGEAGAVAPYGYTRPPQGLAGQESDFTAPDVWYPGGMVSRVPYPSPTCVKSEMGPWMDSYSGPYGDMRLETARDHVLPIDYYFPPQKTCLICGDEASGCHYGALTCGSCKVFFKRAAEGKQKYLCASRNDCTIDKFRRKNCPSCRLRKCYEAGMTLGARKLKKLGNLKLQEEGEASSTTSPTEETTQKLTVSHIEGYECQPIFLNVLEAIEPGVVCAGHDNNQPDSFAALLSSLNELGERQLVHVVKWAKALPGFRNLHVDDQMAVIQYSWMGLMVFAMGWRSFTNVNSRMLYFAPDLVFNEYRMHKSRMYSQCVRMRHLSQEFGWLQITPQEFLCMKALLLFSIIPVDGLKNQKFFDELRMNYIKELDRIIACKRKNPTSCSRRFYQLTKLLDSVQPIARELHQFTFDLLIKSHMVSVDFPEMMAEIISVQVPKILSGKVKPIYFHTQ

Turning to `Cc1c(C)c2c(c(C)c1O)CCC(C)(COc1ccc(CC3SC(=O)NC3=O)cc1)O2` (configuration not stated), the result in assay [1], in assay [2], in assay [3], in [4] and in assay [7] was inactive. For the same molecule, the half-maximal activity concentration (AC50) is 20 µM (active) in assay [5]; 67.9 µM (active) and 76 µM (active) in assay [6].
With `Nc1nc(=S)c2[nH]cnc2[nH]1`, the molecule was called inactive in assay [8], in assay [1], in assay [2], in [3], in [4] and in [6]. The molecule was classed as inactive in assay [7] and in assay [9].
As to `CCN(CC)CCOc1ccc(C(=C(Cl)c2ccccc2)c2ccccc2)cc1`, the call in assay [1] and in assay [9] was inactive. The half-maximal activity concentration (AC50) in [2] was 60.4 nM (active) and 53.3 nM (active) and 30.6 nM (active); in [6], 9.55 µM (active).
As to `CC1(C)C(=O)NC(=O)N1CO`, the AC50 in assay [2] is 57.3 µM (active). Moreover, the molecule was classed as inactive in [3], in [4], in assay [6] and in [9].
Take `CN(C)CCCN(C)CCCN(C)C`: the molecule was called inactive in [2], in [3], in assay [4], in [6], in assay [7] and in assay [9].
For `NCCOCCOCCN`, the call in assay [1], in assay [2], in assay [6], in [7] and in assay [9] was inactive.
In the case of `CCCCC(CC)COP(=O)(OCC(CC)CCCC)OCC(CC)CCCC` (configuration not stated), the outcome in assay [2], in assay [6], in assay [7] and in assay [9] was inactive. Moreover, the AC50 in assay [5] is 15.6 µM (active); in [7], 76.1 µM (active).
As to `CCOCCOCCO`, the molecule was called inactive in assay [1], in assay [6], in assay [7] and in assay [9].
Turning to `CCCCCCC(C=O)=Cc1ccccc1`, the molecule was classed as inactive in [2], in assay [7] and in [9]. Moreover, the figures for the AC50 in [5] and in assay [6] were 50 µM (active) and 73.4 µM (active), respectively.
As for `CCCCCCC(CCCCCCCCCCC(=O)OCC(COC(C)=O)OC(C)=O)OC(C)=O` (configuration not stated), the molecule was called inactive in assay [2], in assay [3], in [4], in assay [5], in assay [6] and in assay [7]. Besides, in assay [9], the result was inactive.
Take `O=C(O)CC(O)(CC(=O)O)C(=O)O`: the result in assay [2], in [3], in assay [4] and in [9] was inactive.
As to `O=C1OC(c2ccc(O)cc2)(c2ccc(O)cc2)c2ccccc21`, the result in assay [1], in assay [6], in [7] and in assay [9] was inactive. The AC50 in [2] was 11.9 µM (active).
On to `CCCCCCCC(=O)OC`, for which the call in assay [2], in [3], in assay [4], in assay [6], in [7] and in assay [9] was inactive.
`NC1CCCCC1`: the outcome in assay [2], in assay [3], in [4], in [6], in [7] and in assay [9] was inactive.
In the case of `Cc1cc(SC2=C(O)C[C@@](CCc3ccc(N)cc3)(C(C)C)OC2=O)c(C(C)(C)C)cc1CO`, the call in assay [1], in assay [5], in assay [6] and in assay [9] was inactive.
Take `CC(=O)OC1CC(C)OC(C)O1` (configuration not stated): the call in assay [2], in [5], in assay [7] and in assay [9] was inactive.
For `CC(C)(O)c1ccc(CNC(=O)c2cccnc2Oc2ccc(F)cc2)cc1`, the molecule was classed as inactive in assay [2].
As to `CCCCc1nc2cccnc2n1Cc1ccc(-c2ccccc2-c2nnn[nH]2)cc1`, the result in [2], in [3] and in [4] was inactive. Also, the concentration at half-maximal activity (AC50) in assay [5] was 60.8 µM (active); in assay [6] it was 15.4 µM (active); in assay [7], 7.85 µM (active); in assay [9] it was 18.5 µM (active).
For the molecule `CC(COCC(C)OC(=O)c1ccccc1)OC(=O)c1ccccc1` (configuration not stated), the molecule was called inactive in assay [2], in [6] and in assay [9]. Also, the AC50 in [5] is 19.4 µM (active).
Consider `Cc1ccc(C(C)(C)C)c(O)c1`, for which the molecule was called inactive in assay [2], in assay [3], in [4], in assay [6], in assay [7] and in assay [9]. For the same molecule, the AC50 in [5] is 60.6 µM (active); in assay [6], 75 µM (active); in assay [7] it was 78.7 µM (active).
For `O=[Si]=O`, the molecule was called inactive in assay [2], in assay [3], in [4] and in [9].
As to `CS(=O)(=O)c1ccc([C@@H](C[C@H]2CCC(=O)C2)C(=O)Nc2cnccn2)cc1Cl`, the call in assay [2], in assay [3], in [4], in assay [6] and in assay [9] was inactive.
For `C#CC(O)C(CC)CCCC` (configuration not stated), the molecule was called inactive in [1], in assay [2] and in [9]. The concentration at half-maximal activity (AC50) in assay [6] was 28.8 µM (active); in [7] it was 76.3 µM (active).
In the case of `CCCCCCCCCCCCCCCCO`, the outcome in assay [2], in assay [3], in [4], in assay [6], in assay [7] and in [9] was inactive.
Regarding `C=CCc1ccc(OC)c(OC)c1`, the molecule was called inactive in [2], in assay [5], in assay [6], in assay [7] and in [9].
`CC(C)(C)c1ccccc1`: the outcome in assay [2], in assay [6] and in assay [7] was inactive.
Regarding `COc1ccc(C(=O)Nc2nc3ccccc3c(NCc3ccccc3)c2C#N)cc1`, the outcome in assay [2], in assay [3], in assay [4], in assay [5], in assay [7] and in assay [9] was inactive. Also, in assay [6], the concentration at half-maximal activity (AC50) was 9.26 µM (active).
Regarding `CCCCC(CC)CO` (configuration not stated), the outcome in [2], in assay [5], in assay [6], in [7] and in [9] was inactive.
As to `Oc1ccc(O)cc1`, the AC50 was 26.4 µM (active) in assay [2] and 44 µM (active) in assay [7]. Moreover, the molecule was classed as inactive in assay [3], in assay [4], in assay [6] and in assay [9].
As for `Cc1cn([C@H]2C=C[C@@H](CO)O2)c(=O)[nH]c1=O`, the outcome in assay [2], in [5], in assay [6] and in assay [9] was inactive.
As to `CC(C)c1cccc(C(C)C)c1NC(=O)NS(=O)(=O)c1cc(C(C)(C)O)co1`, the outcome in assay [2], in assay [5], in [6] and in [7] was inactive.
For the molecule `NC=O`, the outcome in [2] and in assay [9] was inactive.
`CC(=O)OCC(COC(C)=O)OC(C)=O`: the result in [2], in assay [7] and in assay [9] was inactive.
With `O=NO`, the molecule was classed as inactive in [7] and in assay [9].
Regarding `Oc1ccccc1O`, the AC50 was 31 µM (active) in [2]; 16 µM (active) and 23.7 µM (active) in assay [7]. The molecule was classed as inactive in [6] and in assay [9].

By AC50 is commonly meant the midpoint of the concentration-response curve, whichever way the signal moves.

Values taken from PubChem BioAssay (EPA / NIEHS).
